This note sets out measurements from PubChem BioAssay (NCI).

Molecules are shown by their SMILES. Values joined by “and” are separate entries in the source; they are usually repeats but may differ in a detail not shown here. Equal entries are not always repeated. About 83,000 compounds went through this panel and 20% of them were active in at least one assay; those are over-represented in the sample as a whole.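 Compound tested at a single concentration for 48 hours in 96-well plates; a percent growth value below 10 was scored as active.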 Values without a mark were called inactive. Active and inactive are the calls of the source.

Test systems include NCI-H23 lung; NCI-H226 lung; NCI-H322M lung; HOP-62 NSCLC; NCI-H460 lung; HOP-92 NSCLC; NCI-H522 lung; A549/ATCC NSCLC; 786-0 renal; COLO 205 colon; DU-145 prostate; K-562 leukemia; MALME-3M melanoma; MDA-MB-231 breast; RXF 393 renal; SF-268 CNS; SF-295 CNS; SF-539 CNS; UACC-257 melanoma; M14 melanoma.
Holding throughout (test): NCI-60 one-dose screen, 48 h (100 = growth as untreated, 0 = no growth, -100 = all killed)
Holding throughout (details): 10 µM unless noted

`COc1ccc(-c2nc(Cl)c3c(C)nn(-c4ccc(F)cc4)c3n2)cc1`: the growth with NCI-H23 lung was 97.1%; in the assay on NCI-H226 lung, 103%; in the assay with NCI-H322M lung it was 105%; in the assay with HOP-62 NSCLC, 104%; in the assay on NCI-H460 lung, 108%; in the assay on HOP-92 NSCLC it was 101%. For the same compound, the growth was 97.3% in the assay with NCI-H522 lung; 90.4% with A549/ATCC NSCLC; 105% in the assay on 786-0 renal; 110% in the assay on COLO 205 colon; 111% with DU-145 prostate; 100% in the assay on K-562 leukemia. The growth with MALME-3M melanoma was 115%; with MDA-MB-231 breast, 106%; in the assay with RXF 393 renal, 122%; in the assay on SF-268 CNS, 106%; with SF-295 CNS it was 107%; in the assay with SF-539 CNS, 111%. For the same compound, the growth was 91.9% in the assay on UACC-257 melanoma and 100% in the assay on M14 melanoma.
Consider `Cn1cc(C2=C(c3cccc4ccccc34)C(=O)NC2=O)c2cc(Br)ccc21`, for which the growth was 93.5% in the assay on NCI-H23 lung; 103% with NCI-H226 lung; 100% with NCI-H322M lung; 111% in the assay on HOP-62 NSCLC; 104% in the assay on NCI-H460 lung; 171% in the assay with HOP-92 NSCLC. The growth was 99.8% with NCI-H522 lung; 91.3% in the assay with A549/ATCC NSCLC; 84.7% in the assay on 786-0 renal; 92% in the assay on COLO 205 colon; 110% in the assay on DU-145 prostate; 87.2% in the assay with K-562 leukemia. For the same compound, the growth in the assay on MALME-3M melanoma is 143%; with MDA-MB-231 breast, 113%; in the assay on RXF 393 renal, 102%; in the assay on SF-268 CNS, 102%; in the assay with SF-295 CNS, 102%; with SF-539 CNS, 121%. Besides, the growth is 138% in the assay with UACC-257 melanoma and 114% in the assay with M14 melanoma.
In the case of `COc1cc(C(=O)c2ccccc2C(=O)O)c(OC)c2c1CCCC2`, the growth was 98.2% and 94.4% in the assay with NCI-H23 lung; 108% with NCI-H226 lung; 108% and 101% with NCI-H322M lung; 106% in the assay on HOP-62 NSCLC; 103% and 107% with NCI-H460 lung; 95.8% with HOP-92 NSCLC. Besides, the growth with NCI-H522 lung is 106% and 145%; with A549/ATCC NSCLC, 97.5% and 101%; in the assay with 786-0 renal, 94.2% and 97.6%; in the assay on COLO 205 colon, 114% and 108%; in the assay with DU-145 prostate it was 99% and 106%; in the assay with K-562 leukemia it was 85.7% and 84.7%. Also, the growth with MALME-3M melanoma is 90.5% and 97.3%; with MDA-MB-231 breast, 87.8% and 101%; in the assay with RXF 393 renal, 107% and 100%; in the assay with SF-268 CNS, 92.5% and 101%; in the assay with SF-295 CNS, 97% and 102%; in the assay with SF-539 CNS, 97.3% and 103%. The growth in the assay with UACC-257 melanoma is 95.9% and 99.5%; in the assay on M14 melanoma it was 94.4% and 97.6%.
As to `CCN1C(=O)/C(=c2\sc3n(c2=O)C2C(NN=3)N(CC)C(=O)N2CC)c2ccccc21` (stereo not given), the growth is 34.5% in the assay on NCI-H23 lung; 103% in the assay with NCI-H226 lung; 46.5% in the assay with NCI-H322M lung; 32.1% with HOP-62 NSCLC; 4.65% (active) in the assay on NCI-H460 lung; 39.2% in the assay with HOP-92 NSCLC. The growth in the assay on NCI-H522 lung was 19.9%; with A549/ATCC NSCLC, 32.8%; with 786-0 renal, 30.9%; with COLO 205 colon, -11.5% (active); with DU-145 prostate, 7% (active); with K-562 leukemia, 7.63% (active). In addition, the growth in the assay with MALME-3M melanoma was 49.5%; in the assay with MDA-MB-231 breast, 23.9%; in the assay with RXF 393 renal, -7.21% (active); with SF-268 CNS it was 61.7%; with SF-295 CNS, 9.43% (active); in the assay with SF-539 CNS it was -20.9% (active). The figures for the growth with UACC-257 melanoma and with M14 melanoma were 96.5% and 46.2%, respectively.
As to `O=C(/C=C/C12c3ccccc3C(c3ccccc31)C1C(=O)NC(=O)C12)c1ccncc1` (stereo not given), the growth in the assay on NCI-H23 lung was 23.2%; with NCI-H226 lung, 78.9%; in the assay with NCI-H322M lung, 35.6%; in the assay on HOP-62 NSCLC, 4.78% (active); in the assay with NCI-H460 lung it was 24.9%; with HOP-92 NSCLC, 23.6%. Besides, the growth with NCI-H522 lung was 28.5%; in the assay with A549/ATCC NSCLC, 86.1%; in the assay with 786-0 renal it was 20.6%; in the assay with COLO 205 colon it was 78.2%; in the assay with DU-145 prostate, 13%; in the assay on K-562 leukemia, 6.6% (active). The growth in the assay with MALME-3M melanoma was 37.1%; with MDA-MB-231 breast it was 15%; with RXF 393 renal it was 13.4%; with SF-268 CNS it was 10.2%; in the assay with SF-295 CNS it was 28.4%; in the assay with SF-539 CNS it was 5.79% (active). Besides, the growth with UACC-257 melanoma is 32.3%; in the assay with M14 melanoma it was 20.3%.
Turning to `CN(C)C1CCN(C(=O)c2ccc(NC(=O)Nc3ccc(-c4nc(N5CCOCC5)c5cccn5n4)cc3)cc2)CC1`, the growth in the assay with NCI-H23 lung was 15.5%; in the assay on NCI-H226 lung it was -7.75% (active); in the assay with NCI-H322M lung, -9.27% (active); with HOP-62 NSCLC, -12.9% (active); in the assay with NCI-H460 lung, 6.48% (active); in the assay with HOP-92 NSCLC it was -31.2% (active). Besides, the growth with NCI-H522 lung is 14.6%; with A549/ATCC NSCLC it was 3.9% (active); in the assay with 786-0 renal it was -18.6% (active); with COLO 205 colon it was -3.31% (active); in the assay on DU-145 prostate, 0.561% (active); with K-562 leukemia, 18.9%. Besides, the growth in the assay on MALME-3M melanoma is -32.6% (active); in the assay with MDA-MB-231 breast, 0.146% (active); with RXF 393 renal it was -30.4% (active); with SF-268 CNS, 2.29% (active); in the assay with SF-295 CNS it was -37.1% (active); with SF-539 CNS, -39.6% (active). Also, the growth in the assay on UACC-257 melanoma is -18.3% (active); in the assay on M14 melanoma, -0.109% (active).
